Among the data in PMC7819943, “Rice protein-binding microarrays: a tool to detect cis-acting elements near promoter regions in rice” are binding signal values, retold here.

In all, about 35,000 sequences were measured (“fluorescence intensity (a.u.)”: median about 10,000, highest 2% from about 52,000 on). The sample as a whole holds a higher share of the highest values than the screen did.

This assay concerns the target T1, OsWOX13 (Oryza sativa, UniProt Q5QMM3 1-267).
T1 sequence: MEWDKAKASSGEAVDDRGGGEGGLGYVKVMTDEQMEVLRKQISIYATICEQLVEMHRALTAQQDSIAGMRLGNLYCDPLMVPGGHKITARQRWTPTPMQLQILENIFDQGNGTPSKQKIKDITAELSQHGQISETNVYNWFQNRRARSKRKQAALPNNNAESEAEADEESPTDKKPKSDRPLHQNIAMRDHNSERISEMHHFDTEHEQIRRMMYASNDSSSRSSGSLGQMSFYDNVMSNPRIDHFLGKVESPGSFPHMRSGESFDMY
Nature of the assay: protein-binding microarray (RPBM); PBS, 2% BSA, 51.3 ng/ul salmon testes DNA, 50 uM zinc acetate, 200 nM TF, 25 C, 1 h; high values mean tight binding. As to conditions: protein: recombinant; tags: N-terminal polyhistidine and DsRed monomer fusion (pET32a); label: CyDye5-dUTP incorporated in the synthesized complementary strand; 3' TTTTT single-stranded linker to array surface; dsDNA, one strand shown. The essentials:
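Binding signal here means per-feature fluorescence intensity in arbitrary units. The values were read on an Axon 4000B scanner after a custom Agilent array, double-stranded by primer extension with Cy5-dUTP, was incubated with 200 nM protein at 25 °C for 1 h in PBS with 2% BSA, salmon testes DNA and 50 µM zinc acetate, then washed. The proteins were transcription factors with an N-terminal polyhistidine tag and DsRed, expressed in E. coli BL21-CodonPlus and purified on Ni–NTA.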
With “TGAAAGAAGAGATGATTGGGAAACACCATTAATAGGGTGGCGGAGTCACCTAGTGCAG”, the binding signal was 10500 fluorescence intensity (a.u.). The result for “TCGTATTTATGGCTAATTATTATTTCAGTGGTAGACGATTCGGAGTCACCTAGTGCAG” reads 6670 fluorescence intensity (a.u.); that for “CAGGTGCTCTAACTACTATGTAATTGAACCACTGACATGTCGGAGTCACCTAGTGCAG”, 5510 fluorescence intensity (a.u.). “TTGGTGATATTGATGGAGCATGTTTTATTTGATAGAATAGCGGAGTCACCTAGTGCAG”: the binding signal was 3390 fluorescence intensity (a.u.). For “ATTGATTTGATTGTATTCATAATCATACAATTATCTTAGCCGGAGTCACCTAGTGCAG”, the binding signal was 65200 fluorescence intensity (a.u.).

With “CCAGATTGATGGCTATCATCAGGCCATGCTGTTCTCGTCTCGGAGTCACCTAGTGCAG”, the binding signal was 59800 fluorescence intensity (a.u.). The result for “TTACACTGATTGATGCTCCACATGAACACCACATGCATTTCGGAGTCACCTAGTGCAG” reads 32600 fluorescence intensity (a.u.); that for “TCATTAATTAATTAATTACAGTGGTAGATGATGATGTAGTCGGAGTCACCTAGTGCAG”, 64000 fluorescence intensity (a.u.). For the sequence “TGTTAACCAGATTTATTATATTTGAAAATGTCACCTCCAACGGAGTCACCTAGTGCAG”, the binding signal was 8160 fluorescence intensity (a.u.). The value for “AGATACTTAATTAGTGTCTTCTATAAGCAAAGGTCAGGAACGGAGTCACCTAGTGCAG” was 11300 fluorescence intensity (a.u.).

As for “TGATGTTTCATCACTAATTTGTATTTGATAACCTGCATATCGGAGTCACCTAGTGCAG”, the binding signal is 5260 fluorescence intensity (a.u.). Take “CTTAATTAGCATGAAACACAAGTAGTATATGATTACACCACGGAGTCACCTAGTGCAG”: the binding signal was 33100 fluorescence intensity (a.u.). Turning to “TATATTATTTGTCAATCTTATTGTCAACTTATTAATCATCCGGAGTCACCTAGTGCAG”, the binding signal was 7160 fluorescence intensity (a.u.). For the sequence “TGAAATTAATTTGATGTGATAGATTTCTAGGTTTTCTTTGCGGAGTCACCTAGTGCAG”, the binding signal was 64300 fluorescence intensity (a.u.). With “TGGTGGTGGTGGTGGTAGGGTTAGGGGTAGGAGGGGTCTCCGGAGTCACCTAGTGCAG”, the binding signal was 8890 fluorescence intensity (a.u.). With “CGGGTTTGATTTGATTTGATTTTGATTTTGATTTGCTTCTCGGAGTCACCTAGTGCAG”, the binding signal was 53400 fluorescence intensity (a.u.). As to “CCACCTCTAATGAAGAGGTGATTGCAACCATTCATCTCTTCGGAGTCACCTAGTGCAG”, the binding signal is 12000 fluorescence intensity (a.u.). Turning to “TATTAATTTAATAAAATTAATTTGGTAATGTAAATATTATCGGAGTCACCTAGTGCAG”, the binding signal was 15600 fluorescence intensity (a.u.).

Regarding “CTCCTTAATTTACTTATTTGTCTTTAATTGGTTCTCGCACCGGAGTCACCTAGTGCAG”, the binding signal was 33700 fluorescence intensity (a.u.). Turning to “AAATTTTGATTTTAAAACTTAATTGTAAAGTTGACTTTAACGGAGTCACCTAGTGCAG”, the binding signal was 9040 fluorescence intensity (a.u.). As to “ATACTTGACAGGTTTTATGCATATAAGAAAATCTGTTTAACGGAGTCACCTAGTGCAG”, the binding signal was 7520 fluorescence intensity (a.u.). On to “TTATAATTATTTGTGTTGCAATGTATGTTTTGTTTATATACGGAGTCACCTAGTGCAG”, for which the binding signal was 9980 fluorescence intensity (a.u.).

With “AATTGCTGTTGATTTGCCACTACCACTCTCCCCAACAAGTCGGAGTCACCTAGTGCAG”, the binding signal was 6370 fluorescence intensity (a.u.). For “GTACAAAATTATCTAAAATTAACTACAAAATTATGTACTACGGAGTCACCTAGTGCAG”, the binding signal is 12800 fluorescence intensity (a.u.). “AGATGTTTGAATAATTGATACAATATCAGGAGCGAATATGCGGAGTCACCTAGTGCAG”: the binding signal is 4430 fluorescence intensity (a.u.). Take “ACTTGTATATTTGTGGATTGATACATTACATATTGATCTACGGAGTCACCTAGTGCAG”: the binding signal is 5160 fluorescence intensity (a.u.).

For the sequence “GTTACTGCATGATTTGCTAGATGTATTTTATGACAACAGACGGAGTCACCTAGTGCAG”, the binding signal was 12900 fluorescence intensity (a.u.). As to “GCACCGTTGATGAAATTGCCGTTAGAATTTCGATCATCCCCGGAGTCACCTAGTGCAG”, the binding signal is 4810 fluorescence intensity (a.u.).

“TTGCAATTGCCAATTTCTTTATTATATTGTTGGTTTAACTCGGAGTCACCTAGTGCAG”: the binding signal is 16700 fluorescence intensity (a.u.). With “AGCAATGCAACGATTATTAATTTAATTTGCACATGTATTGCGGAGTCACCTAGTGCAG”, the binding signal is 5900 fluorescence intensity (a.u.). The result for “TAAATTGCGCAAAATTTATTCACGTAGATTAAGAGTCCATCGGAGTCACCTAGTGCAG” reads 10700 fluorescence intensity (a.u.); that for “TTGTATAAATTGCTATTAGATTGGCTATATATGAATTAGACGGAGTCACCTAGTGCAG”, 37500 fluorescence intensity (a.u.); that for “TCCAATTGATTGCAAATCGATTCCTCACTCCTCTCTTATCCGGAGTCACCTAGTGCAG”, 57400 fluorescence intensity (a.u.).

As to “ATTAATTATTAATTTACTTTTGACAATTACTAATTAGCCACGGAGTCACCTAGTGCAG”, the binding signal was 56700 fluorescence intensity (a.u.). On to “TCTAATTATTTGATATTAGTTATTTTCCTTAACATTCGTGCGGAGTCACCTAGTGCAG”, for which the binding signal is 49900 fluorescence intensity (a.u.). As to “CGCGCCAATCATCTCCCGCTCCCTCTTATCCTCCCCTCTCCGGAGTCACCTAGTGCAG”, the binding signal is 14100 fluorescence intensity (a.u.). “GCTAAATTCCTATCAAATTCAAGTTTAACACATTACTGCGCGGAGTCACCTAGTGCAG”: the binding signal was 13100 fluorescence intensity (a.u.). Regarding “AAACTTTAATTTATCAACCATAAAAGAAACAATTAGAAGGCGGAGTCACCTAGTGCAG”, the binding signal was 6940 fluorescence intensity (a.u.). Take “GTATGATTATCTTTCTTCGAGTAATTAACACGAAACGATGCGGAGTCACCTAGTGCAG”: the binding signal was 40700 fluorescence intensity (a.u.). As for “CCCGCTTGAATGGATGGCAATCAACACAAGGAACAGACCGCGGAGTCACCTAGTGCAG”, the binding signal was 13700 fluorescence intensity (a.u.). “ACAAAACAAATTACAGATTCCGCCTGCAAATTATGAGACACGGAGTCACCTAGTGCAG”: the binding signal was 6510 fluorescence intensity (a.u.). Take “TATTAAACGAATTATCACAAAATTATAGATTTATCATGTTCGGAGTCACCTAGTGCAG”: the binding signal was 3760 fluorescence intensity (a.u.).

Take “GAAATAAATTTTGGATTGGCTATGTTAATATGATATGACCCGGAGTCACCTAGTGCAG”: the binding signal was 25900 fluorescence intensity (a.u.). Regarding “AAAGAGAACACATAATTGATTTGGAGCACCCAAATAATTTCGGAGTCACCTAGTGCAG”, the binding signal is 15200 fluorescence intensity (a.u.). With “TATATATATATATATATATATATATATATATATATAGACACGGAGTCACCTAGTGCAG”, the binding signal was 7880 fluorescence intensity (a.u.). The result for “AGTCAATCAGTCAATCTGGACCGTCCACGGCAGAAGAAGTCGGAGTCACCTAGTGCAG” reads 30700 fluorescence intensity (a.u.).
